Experimental data published in PubChem BioAssay AID1159580 (chemical genetic matrix, 2015).
Where “and” joins values, the source holds several entries; their conditions need not be identical. Equal entries are not always repeated. Screen size: about 5,500 compounds; about 2,000 (36%) were called active. Not shown: some 18% with an inconclusive outcome. No stated cut-off is given here; in the data, active means normalized growth mostly below about 0.91 (no sharp cut-off); inconclusive means no clear call, values can overlap the other calls; inactive means mostly above about 0.92. This is one part of the list. Where a SMILES comes first, the peptide text is derived from it.

Test: chemical genetic growth profiling, strain panel (AID 1159580);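 further: tested at 20 µM; growth read once vehicle control cultures reached saturation at 30 °C; 1 = growth at the plate median or of vehicle wells; lower values mean less growth of the strain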
Settings: S. cerevisiae deletion strains, growth OD

Measured: normalized growth

CC(=O)N[C@@H](CC(=O)O)C(=O)N[C@@H](CCC(=O)O)C(=O)O (Ac-Asp-Glu-OH)
inactive: locus YAL013W, strain DEP1, hits give low values 0.996 | locus YAL021C, strain ccr4, hits give low values 1 | locus YAL026C, strain drs2, hits give low values 1.01 | locus YAL030W, strain snc1, hits give low values 1.01 | locus YBL061C, strain skt5, hits give low values 1 | locus YBR009C, strain hhf1, hits give low values 0.969 | locus YBR021W, strain FUR4, hits give low values 1.02 | locus YBR023C, strain chs3, hits give low values 1.01 | locus YBR171W, strain sec66, hits give low values 1 | locus YBR229C, strain ROT2, hits give low values 1.01 | locus YBR231C, strain swc5, hits give low values 0.997 | locus YBR279W, strain paf1, hits give low values 1 | locus YCL011C, strain gbp2, hits give low values 1 | locus YCL016C, strain dcc1, hits give low values 0.998 | locus YCL029C, strain bik1, hits give low values 0.989 | locus YCL061C, strain MRC1, hits give low values 1 | locus YCL069W, strain vba3, hits give low values 1 | locus YCR088W, strain abp1, hits give low values 1 | locus YDL005C, strain med2, hits give low values 1 | locus YDL035C, strain GPR1, hits give low values 1.01 | locus YDL040C, strain nat1, hits give low values 0.998 | locus YDL074C, strain BRE1, hits give low values 1.03 | locus YDL101C, strain DUN1, hits give low values 1.03 | locus YDL134C, strain PPH21, hits give low values 1.02 | locus YDL185W, strain tfp1, hits give low values 1 | locus YDL192W, strain arf1, hits give low values 0.996 | locus YDR001C, strain nth1, hits give low values 1 | locus YDR069C, strain doa4, hits give low values 1 | locus YDR101C, strain arx1, hits give low values 0.98 | locus YDR137W, strain rgp1, hits give low values 1.03 | locus YDR150W, strain NUM1, hits give low values 1.02 | locus YDR159W, strain sac3, hits give low values 0.983 | locus YDR162C, strain NBP2, hits give low values 1.02 | locus YDR195W, strain ref2 0.985 | locus YDR297W, strain sur2, hits give low values 0.996 | locus YDR318W, strain mcm21, hits give low values 0.981 | locus YDR334W, strain swr1, hits give low values 1.01 | locus YDR335W, strain msn5, hits give low values 1 | locus YDR388W, hits give low values 0.989 | locus YDR392W, strain spt3, hits give low values 0.898 | locus YDR502C, strain sam2, hits give low values 0.989 | locus YEL003W, strain gim4, hits give low values 1 | locus YEL037C, strain rad23, hits give low values 1.01 | locus YEL061C, strain CIN8 (second series), hits give low values 1 | locus YEL061C, strain CIN8, hits give low values 1.01 | locus YER015W, strain faa2, hits give low values 1 | locus YER016W, strain bim1, hits give low values 1 | locus YER110C, hits give low values 0.987 | locus YER111C, strain swi4, hits give low values 0.993 | locus YER155C, strain BEM2 (second series), hits give low values 1.01 | locus YER155C, strain BEM2, hits give low values 1.01 | locus YER167W, strain BCK2, hits give low values 1 | locus YFR010W, strain ubp6, hits give low values 1.01 | locus YGL078C, strain dbp3, hits give low values 0.993 | locus YGL086W, strain mad1, hits give low values 0.994 | locus YGL167C, strain pmr1, hits give low values 0.995 | locus YGL173C, strain kem1, hits give low values 1.01 | locus YGL227W, strain vid30, hits give low values 1 | locus YGL240W, strain doc1, hits give low values 0.987 | locus YGL248W, strain PDE1, hits give low values 1.02 | locus YGL253W, strain hxk2, hits give low values 1.02 | locus YGR078C, strain PAC10, hits give low values 1.01 | locus YGR135W, strain pre9, hits give low values 0.995 | locus YGR229C, strain SMI1, hits give low values 1.01 | locus YGR252W, strain gcn5, hits give low values 0.97 | locus YHR013C, strain ard1, hits give low values 0.977 | locus YHR027C, strain rpn1, hits give low values 1.01 | locus YHR030C, strain SLT2, hits give low values 1.01 and 0.999 | locus YHR079C, strain IRE1 (second series), hits give low values 0.992 | locus YHR079C, strain IRE1, hits give low values 0.99 | locus YHR094C, strain hxt1, hits give low values 0.985 | locus YHR129C, strain ARP1, hits give low values 1.01 | locus YHR142W, strain chs7, hits give low values 1.04 | locus YHR200W, strain rpn10, hits give low values 0.998 | locus YIL066C, strain RNR3, hits give low values 1.01 | locus YIL073C, strain SPO22, hits give low values 1 | locus YIL125W, strain kgd1, hits give low values 0.982 | locus YIR030C, strain dcg1, hits give low values 0.992 | locus YJL092W, strain hpr5, hits give low values 1.01 | locus YJL095W, strain BCK1 (second series), hits give low values 1 | locus YJL095W, strain BCK1, hits give low values 1.02 and 0.976 | locus YJL115W, strain asf1, hits give low values 0.999 | locus YJL129C, strain trk1, hits give low values 1.01 | locus YJL134W, strain LCB3, hits give low values 1.01 | locus YJL154C, strain vps35, hits give low values 1 | locus YJL164C, strain tpk1, hits give low values 1 | locus YJL166W, strain qcr8, hits give low values 1.01 | locus YJL168C, strain set2, hits give low values 0.99 | locus YJL187C, strain SWE1 (second series), hits give low values 1.01 | locus YJL187C, strain SWE1, hits give low values 1 | locus YJR043C, strain POL32, hits give low values 1.01 | locus YJR066W, strain TOR1, hits give low values 0.904
